# D2 PAM-1: positive allosteric modulators of human D2 dopamine receptor; DiscoveRx D2 beta-arrestin cells, luminescence, 90 min; 100% = 57 uM dopamine signal; potentiation, % (no concentration beside the values); 360,000 compounds, 0.23% hits; in the data active = potentiation above about 50%; inconclusive = mostly about 30% to 49%
# Target sequence (P14416 whole entry, looked up): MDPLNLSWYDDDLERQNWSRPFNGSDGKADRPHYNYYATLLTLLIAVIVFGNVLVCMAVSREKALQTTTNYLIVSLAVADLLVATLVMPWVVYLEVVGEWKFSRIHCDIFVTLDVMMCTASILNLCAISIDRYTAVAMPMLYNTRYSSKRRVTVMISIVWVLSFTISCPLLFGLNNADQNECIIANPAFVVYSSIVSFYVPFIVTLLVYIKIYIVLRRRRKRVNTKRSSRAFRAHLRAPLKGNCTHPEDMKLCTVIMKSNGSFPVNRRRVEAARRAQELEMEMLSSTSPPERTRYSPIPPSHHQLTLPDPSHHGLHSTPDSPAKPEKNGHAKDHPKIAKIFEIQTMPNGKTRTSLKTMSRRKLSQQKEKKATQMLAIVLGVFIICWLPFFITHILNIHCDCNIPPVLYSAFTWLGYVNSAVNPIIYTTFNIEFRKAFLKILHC
#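 D2 cells co-treated with compound plus 50 nM dopamine (EC20) for 90 min at 37 deg C to detect potentiation. Beta-arrestin recruitment was read as enzyme-fragment luminescence after 1 h at ambient temperature. Full response was set by 57 uM dopamine.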
# D2 ag-1: activates the human D2 dopamine receptor; P14416; DiscoveRx PathHunter D2 beta-arrestin, luminescence, 90 min; 100% = 57 uM dopamine signal; activation, % (test concentration not listed); 360,000 compounds, 0.084% hits; in the data active = activation above about 40%; inconclusive = between about 15% and that limit
#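 DiscoveRx PathHunter D2 beta-arrestin cells (2,100/well) attached overnight, then compound-stimulated 90 min at 37 C in HBSS/10 mM HEPES/0.1% Tween-20 buffer; beta-galactosidase complementation read by luminescence after 1 h at ambient temperature. Dopamine 57 uM final (EC100) as control.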
# D2 ag-2: activates the human D2 dopamine receptor | activation, % at 2 µM | HEK293 T-REx D2 cells, calcium flux agonist mode | P14416 | AID 485358 | 340,000 compounds, 0.53% hits;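 active = activation over 3 SD above normal in the single-dose calcium agonist read, cut at about 30% in these data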; also: 0% is about no effect
#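 Tetracycline-induced HEK293 Trex cells with D2 receptor force-coupled to calcium signaling, plated overnight at 30 C and loaded with no-wash calcium dye. Calcium flux read kinetically for 180 s after compound addition; responses flag agonists.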
# D2 antag: antagonizes the human D2 dopamine receptor | inhibition, % at 10 µM | P14416 | 340,000 compounds, 2% hits | HEK293 TREx D2 cells, calcium flux, dopamine EC80; in the data active = inhibition above about 30%; inactive = below that, where a call was filed; also: 0% is about no effect
#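 Measurement of antagonist activity uses fluorescent calcium dye in inducible HEK293 T-REx D2 cells: 10 s baseline, compound addition with 180 s read, EC80 dopamine addition with a further 180 s read.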
# D2 PAM-2: positively modulates the human D2 dopamine receptor allosterically | P14416 | HEK293 T-REx D2, calcium flux, EC20 dopamine potentiation | potentiation, % at 10 µM | 340,000 compounds, 0.34% hits | AID 485347;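 active = potentiation over 3 SD above the plate norm, cut at about 30% in these data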; also: 0% is about no effect
#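 Potentiation of an EC20 dopamine calcium response measured kinetically over 180 s, after a preceding 180 s compound-only read flagging agonists. Cells: inducible Hek293 Trex D2 line, 4000/well, cultured overnight at 30 C before dye loading.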
# Active calls of the source: *; ? = inconclusive; nt = not tested or not shown. Rows were chosen to be rich in hits. Some 2.4% of all compounds tested hit in one or more screens of this group.
SMILES,D2 PAM-1,D2 ag-1,D2 ag-2,D2 antag,D2 PAM-2
Cc1ccc(NC(=O)C(C)Sc2nnc3n2CCCCC3)cc1S(=O)(=O)N1CCOCC1 (stereo unspecified),-1,-5,nt,nt,nt
CN(C)CC/C=C1\c2ccccc2Sc2cc(F)c(Cl)cc21,-17,-5,nt,nt,nt
O=C(Cc1ccc(NC(=O)C2CCN(C(=O)CCc3ccccc3)CC2)cc1)Nc1ccc(C(=O)N2CCOCC2)cc1,-4,-1,nt,nt,nt
CCOC(=O)c1ccc[n+](CC(=O)Nc2cc(C(F)(F)F)ccc2Cl)c1,-15,-3,0,52*,-9
CNCc1c(OCc2ccccc2F)ccc2ccccc12,-24,-3,0,78*,-22
Brc1ccccc1OCCCCCN1CCCC1,nt,nt,-1,-24,-22
Cc1[nH]c2c(C)cccc2c1CCNC(=O)c1ccc2c(c1[N+](=O)[O-])C(=O)c1ccccc1C2=O,93*,?,0,-5,-7
O=C(CSc1n[nH]c(=O)n1Cc1ccccc1)Nc1ccc(N2CCOCC2)cc1,-25,-4,0,4,-3
CSc1ccc(C#N)cc1NC(=O)c1ccccc1C,-3,3,1,51*,-17
CC(C)c1cccc(C(C)C)c1NC(=O)c1ccccc1,0,-4,-2,43*,-12
CCCN(CCC)CCCNC(=O)c1ccc2c(c1)N(CC)C(=O)c1ccccc1S2=O (stereo unspecified),-6,-1,0,107*,-22
CC(C)c1ccc(NC(=O)CN2C(=O)NC3(CCCCCCC3)C2=O)cc1,-9,-2,nt,nt,nt
CCN(CC)c1ccc2cc(-c3nc4ccccc4[nH]3)c(=O)oc2c1,17,5,104*,76*,-14
Cc1ccc(CN2CCN(C3CCNCC3)C(=O)C2=O)cc1,nt,nt,0,nt,-17
COc1ccc(OC)c(C2C3=C(CCCC3=O)Nc3c2c(=O)n(C)c(=O)n3C)c1 (stereo unspecified),-11,0,1,29,32*
CCn1c(CC(=O)Nc2ccccc2Cl)nnc1SCC(=O)NC1CCCC1,-8,-5,0,34*,-2
COc1ccc(N(CC(=O)NCCc2ccc(OC)c(OC)c2)S(=O)(=O)c2c(C)noc2C)cc1,-2,64*,1,-12,-2
COc1ccccc1-n1c(SCC(=O)N2CCOCC2)nc2cccnc21,-3,-4,0,60*,-5
CCC(C(=O)Nc1cc(OC)c(NC(=O)c2ccccc2)cc1OC)c1ccccc1 (stereo unspecified),-3,1,-1,42*,16
COC(=O)c1ccccc1NC(=O)c1ccc(CN2CC(=O)N3CCCCC3C2=O)cc1 (stereo unspecified),nt,nt,-1,nt,2
Cc1ccc(CNC(=O)Cn2ccn(-c3ccc(F)cc3)c(=O)c2=O)cc1,nt,nt,0,nt,5
O=[N+]([O-])c1ccc(Cl)c(S(=O)(=O)N2CCCCCC2)c1,70*,0,0,-5,10
Cc1cc(C(=O)N/N=C/c2cn[nH]c2-c2ccccc2)cs1,-19,-3,0,30*,-21
O=C(NC1CCCCC1)c1ccc(-n2cncn2)c([N+](=O)[O-])c1,-1,0,nt,nt,nt
CC(C)c1ccc(NC(=O)CCNS(=O)(=O)c2cccc3nonc23)cc1,-4,-1,0,8,1
SMILES,D2 PAM-1,D2 ag-1,D2 ag-2,D2 antag,D2 PAM-2
COc1ccccc1N(C)S(=O)(=O)c1ccc(C(=O)NCCc2ccc(F)cc2)cc1,-6,1,-2,-24,-14
CCOc1ccccc1OCCCn1c(-c2ccc(Cl)cc2)nc2ccccc2c1=O,nt,nt,3,nt,-4
Cc1nc2c(C(=O)NCCc3ccc(Cl)cc3)c[nH]n2c(=O)c1Cc1ccccc1F,nt,nt,nt,nt,-16
O=C(NCc1cccs1)C(=O)NCC(c1ccco1)N1CCN(c2ccccc2)CC1 (stereo unspecified),-12,10,11,3,-9
NC(c1csc(Nc2ccc(C(=O)c3ccccc3)cc2)n1)c1ccccc1Cl (stereo unspecified),-1,-5,nt,nt,nt
O=C(COC(=O)/C=C/c1ccco1)NCc1ccc(Cl)cc1Cl,0,8,nt,nt,nt
COC(=O)c1c(NS(=O)(=O)c2cccs2)sc2c1CCCC2,-2,-2,0,41*,9
CCCNC(=O)CC(NS(=O)(=O)c1ccc(OC)cc1)c1ccco1 (stereo unspecified),4,4,0,-11,35*
CC1(C)C(c2ccccc2)=[N+]([O-])C2(CCCCC2=O)N1O (stereo unspecified),21,6,-1,33*,4
COc1ccccc1CCC(=O)N1CCN(S(=O)(=O)c2cc(C(F)(F)F)ccc2Cl)CC1,2,1,0,-18,2
CCOC(=O)N1CCN(CCC(=O)Nc2ccc(OC)cc2OC)CC1,-33,-1,34*,36*,-16
COCCn1c(=O)[nH]c2cc(C(=O)NCCN3CCN(c4ccccc4)CC3)ccc2c1=O,0,?,83*,144*,-28
CCCN1CCC(N(CCc2ccccc2)Cc2ccccc2)CC1,-4,5,-1,39*,-16
C[C@@H]1CC2OC(=O)[C@@]3(C)C(=O)CC[C@@](C)(C23)[C@@]1(O)CCc1ccoc1 (stereo partly specified),1,-1,0,30*,-13
CCSc1ncc(Cl)c(C(=O)N2CCN(c3ccccc3OC)CC2)n1,nt,nt,-1,nt,3
O=C1CSc2ccc(S(=O)(=O)NCc3ccc(F)cc3)cc2N1,3,0,1,4,-3
Cc1ccc(CCNC(=O)C2CC(=O)N(C3CCCCC3)C2)cc1 (stereo unspecified),-7,-2,1,3,-5
COc1ccccc1NC(=O)N1CC(=O)Nc2sc3c(c2C1c1ccccc1)CCCC3 (stereo unspecified),nt,nt,0,nt,2
O=C(COc1cc2oc(=O)c3c(c2cc1Cl)CCC3)Nc1ccc(CN2CCOCC2)cc1,-1,2,0,-6,30*
COc1ccc(CNC(=O)Cn2ncc3c(=O)oc4ccccc4c32)c(OC)c1,nt,nt,0,nt,-7
Cc1ccc(C(=O)Nc2sc3c(c2C(=O)O)CCCCC3)o1,4,-1,1,32*,3
COc1ccc(Cl)cc1CC1(C)C(=O)Nc2ccc(S(=O)(=O)NC3CCCCC3)cc21 (stereo unspecified),-1,7,nt,nt,nt
CCCC(=O)C1=C(O)C(C(=O)OC)C(C)(C)CC1=NC(C)C (stereo unspecified),0,0,0,33*,5
COc1ccccc1C(=O)OCc1cc(=O)n2c(C)csc2n1,nt,nt,-1,nt,-9
COC(=O)C1CCN(C(=O)CSc2nc3ccc(OC)cc3[nH]2)CC1,-19,-1,2,2,11
Nc1nonc1/C(=N/O)N1CCN(CCO)CC1,-13,1,1,51*,-18
CC(C)c1ccc(NC(=O)c2snc3ccc(Cl)cc23)cc1,3,1,0,-31,-4
